Laboratory results published in the supplement of paper PMC3334620.
Whole data set: some 33,000 sequences, median “E-score (-0.5 to 0.5)” near -0.013, cut for the highest 2% near 0.3. The entries come from a sample that favours the highest values as a whole.

These sequences were tested against T1, Msn1 (UniProt P22148) (assay: PBM E-score (8-mer binding enrichment) (E-score (-0.5 to 0.5)); higher = stronger / more preferred TF binding). Conditions: protein concentration: 200 nM; construct: GST-full length.
T1 sequence: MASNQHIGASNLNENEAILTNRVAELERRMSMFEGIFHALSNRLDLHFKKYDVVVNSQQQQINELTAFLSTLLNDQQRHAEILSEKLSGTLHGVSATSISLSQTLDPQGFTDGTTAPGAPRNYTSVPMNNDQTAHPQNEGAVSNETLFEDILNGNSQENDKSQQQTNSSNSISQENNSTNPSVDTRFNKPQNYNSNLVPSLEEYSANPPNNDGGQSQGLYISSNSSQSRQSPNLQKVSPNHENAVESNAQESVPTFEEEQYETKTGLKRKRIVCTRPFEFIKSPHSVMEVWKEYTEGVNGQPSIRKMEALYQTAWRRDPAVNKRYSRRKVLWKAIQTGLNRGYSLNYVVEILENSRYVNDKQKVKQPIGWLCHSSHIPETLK
In short: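 The E-score, a modified Wilcoxon-Mann-Whitney statistic, was computed by the Universal PBM Analysis Suite for every ungapped eight-base word pooled with its reverse complement. Scans behind it were normalised with masliner after bound GST-tagged yeast transcription factors were detected with fluorescent anti-GST. The proteins, at about 100-200 nM, had been applied to universal all-10-mer Agilent arrays made double-stranded by primer extension.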

Row | Sequence | PBM E-score
1 | ATTTGAGC | -0.0055
2 | CCCAGCCA | -0.156
3 | ATGTCAAG | 0.217
4 | TACAGGAA | 0.0582
5 | TCACTTCA | -0.0878
6 | CACCTGAG | -0.0701
7 | GCATCACA | -0.0397
8 | CTGGAGTC | -0.182
9 | AGGGAGGG | -0.283
10 | CATGACAC | 0.193
11 | ACAGACAT | 0.399
12 | GACCACCA | -0.246
13 | CGCTCTAC | -0.0195
14 | AGGTCCTG | 0.0441
15 | ATATTAAT | 0.243
16 | ACTTGTCT | 0.407
17 | GCCCAGAA | 0.0114
18 | AACTTGAA | 0.101
19 | CCGACATA | 0.215
20 | TACAGAGA | -0.0201
21 | ATTAAAAC | 0.156
22 | CCCATGTC | 0.316

Row | Sequence | PBM E-score
23 | AGACAATA | 0.428
24 | AGAAGCGG | -0.101
25 | GACATAGC | 0.295
26 | GGCGAAAA | 0.24
27 | CGGGAGGA | -0.0135
28 | TAGCGTCA | -0.0365
29 | GTGGACAC | 0.356
30 | ATCTATCC | -0.0249
31 | CATGGTCA | 0.117
32 | GACATGAA | 0.308
33 | CCCTCTTC | -0.288
34 | AGTTTGTA | 0.182
35 | CAGACACG | 0.147
36 | ACGTAGCG | -0.138
37 | CCCTTCAA | -0.185
38 | CGGGGTAC | -0.216
39 | TATGGAAA | 0.071
40 | GTCGGAGA | 0.0165
41 | GGTAACTA | 0.18
42 | AAAACAAT | 0.127
43 | GCTTGTCC | 0.454
44 | CAAGATGG | -0.0978

Row | Sequence | PBM E-score
45 | ATTCGGAA | 0.167
46 | GATTAATA | 0.143
47 | GAGGGTAC | -0.202
48 | ACAAACAA | 0.277
49 | CCACAAAA | 0.0569
50 | AATGGACA | 0.438
51 | ATATGTGG | 0.0596
52 | CGGTACAC | 0.123
53 | AAGACAGT | 0.0956
54 | AGACAACT | 0.147
55 | CCGAGATC | 0.0634
56 | GATTTTCA | 0.209
57 | CCACATAC | 0.0664
58 | CTGTACAA | 0.161
59 | CAGCGTTA | -0.131
60 | GGCGACAA | 0.069
61 | ACCGGACA | 0.306
62 | AGTGGACA | 0.389
63 | CCTCAAGC | -0.277
64 | AATGTAAT | 0.193
65 | ACCGATAG | 0.0834
66 | CCATATTC | -0.0353

Row | Sequence | PBM E-score
67 | GACAAGCC | 0.318
68 | ACCGATTC | -0.0811
69 | ATATTGTC | 0.427
70 | ATACATGA | 0.073
71 | TCGGGAAA | 0.176
72 | AGGTCACC | -0.0357
73 | AACATGGA | 0.159
74 | ACATGTCT | 0.436
75 | CGTGTCTA | 0.166
76 | ACATTCAA | 0.134
77 | CATTGTGC | 0.0753
78 | GAGGACCA | -0.184
79 | CGAGGTAG | -0.251
80 | ACCCCACA | -0.0822
81 | CCACAAGC | -0.0513
82 | ATTGCTGC | -0.0878
83 | CAGCAAAA | 0.0953
84 | CTAGTACA | 0.308
85 | CATGGAGA | -0.00044
86 | ATTTGTAA | 0.169
87 | CGGTACAA | 0.311
88 | CTCGGACC | 0.165

Row | Sequence | PBM E-score
89 | AATGTATA | 0.323
90 | CAATGTAG | -0.109
91 | CTTGTGTA | 0.114
92 | AATACTCT | 0.0619
93 | ACCCGGTA | 0.0382
94 | GCACCCAC | -0.091
95 | CGATGACG | -0.158
96 | AGACATGC | 0.21
97 | CTTGTCCA | 0.464
98 | ACGTCCTG | 0.0274
99 | AAGCGCCC | -0.264
100 | CTGTCCGA | 0.275
101 | ATTTTGAA | 0.126
102 | CGCCAAGA | -0.142
103 | ATCATGTC | 0.278
104 | AAGGACAG | 0.296
105 | TGGCCAAA | 0.0563
106 | TGAGACAA | 0.397
107 | CCTCCGGA | 0.102
108 | ACACTTGG | -0.0164
109 | ATTAGTCC | 0.349
110 | AACAGCGT | 0.0185
